Source: PubChem (National Center for Advancing Translational Sciences (NCATS))
DT40 TDP1 CPT: qHTS for Inhibitors of human tyrosyl-DNA phosphodiesterase 1 (TDP1): qHTS in cells in presence of CPT; chicken DT40 Tdp1-/-;hTDP1 cells + 20 nM CPT, ATP luminescence, 48 h; Potency, µM (top dose mostly 46.2 µM), inactives show at the highest dose activity change, negative = growth inhibition, hits mostly inhibitors; actives 12% (n = 420,000); AID 686979, 2013; note: potency is the fitted concentration of half-maximal effect; % is set by controls: 0 for no effect and ±100 for the full control effect; nearly all actives have a fitted effect of over 55% in size
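Chicken DT40 Tdp1-/- cells stably complemented with human TDP1 were seeded at 400 cells/well in medium containing 20 nM camptothecin, exposed to pin-transferred compounds, and grown at 37 °C for at least 48 hr. Viability was read as ATP luminescence.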
TDP1 block: qHTS Assay for Inhibitors of Tyrosyl-DNA Phosphodiesterase (TDP1); recombinant TDP1, AlphaScreen DNA substrate cleavage; Potency, µM (titrated, usually from 130 µM), for the others: at the top dose activity change, negative = inhibition, hits mostly inhibitors; actives 0.28% (n = 350,000); note: potency is the fitted concentration of half-maximal effect; % is set by controls: 0 for no effect and ±100 for the full control effect; nearly all actives have a fitted effect of over 40% in size
Target sequence (Q9NUW8 whole entry, looked up): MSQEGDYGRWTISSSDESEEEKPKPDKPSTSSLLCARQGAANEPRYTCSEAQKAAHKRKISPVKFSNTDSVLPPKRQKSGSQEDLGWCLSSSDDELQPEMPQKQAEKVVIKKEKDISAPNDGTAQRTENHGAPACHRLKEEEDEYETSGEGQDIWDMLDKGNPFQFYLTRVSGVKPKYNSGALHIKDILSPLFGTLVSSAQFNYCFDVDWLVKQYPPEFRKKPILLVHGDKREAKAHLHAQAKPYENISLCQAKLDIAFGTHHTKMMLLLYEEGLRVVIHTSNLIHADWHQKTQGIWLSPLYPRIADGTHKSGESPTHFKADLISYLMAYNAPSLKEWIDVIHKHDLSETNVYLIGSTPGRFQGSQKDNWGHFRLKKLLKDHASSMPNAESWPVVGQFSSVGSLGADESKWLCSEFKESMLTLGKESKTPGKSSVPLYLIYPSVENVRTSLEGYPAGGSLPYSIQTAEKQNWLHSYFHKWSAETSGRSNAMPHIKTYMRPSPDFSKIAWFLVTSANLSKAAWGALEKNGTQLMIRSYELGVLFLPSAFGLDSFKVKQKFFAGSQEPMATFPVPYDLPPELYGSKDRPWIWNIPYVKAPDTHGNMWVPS
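Signal: AlphaScreen proximity between streptavidin donor and anti-FITC acceptor beads on intact substrate. Reaction: Tdp1 1 nM, substrate 15 nM final, 5 min RT after 15 min compound preincubation.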
TDP1 cell noCPT: qHTS for Inhibitors of human tyrosyl-DNA phosphodiesterase 1 (TDP1): qHTS in cells in absence of CPT. DT40 Tdp1-/- hTDP1 cells, no CPT, ATP luminescence, 48 h. Potency, µM (series often up to 46.2 µM), for inactives: top-dose activity change, negative = growth inhibition, usual class: inhibitors. actives 15% (n = 420,000); note: potency is the fitted concentration of half-maximal effect; % is set by controls: 0 for no effect and ±100 for the full control effect; nearly all actives have a fitted effect of over 55% in size
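Growth kinetics read by CellTiter-Glo luminescence after ≥48 hr at 37 °C. Cells: DT40 Tdp1-/- stably carrying human TDP1, 400 per well, compound exposure in the absence of CPT (DMSO vehicle).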
TGFb inhibitor: qHTS for Inhibitors of TGF-b. HepG2 CAGA-GFP TGF-b/SMAD3 reporter, GFP fluorescence, 18 h; TGF-beta stimulated, 500 pg/mL final. Potency, µM (series often up to 46.1 µM), inactives show at the highest dose activity, negative = inhibition, most hits filed as inhibitors. actives 1.2% (n = 410,000). AID 588855, 2011; note: potency is the fitted concentration of half-maximal effect; % is set by controls: 0 for no effect and ±100 for the full control effect; nearly all actives have a fitted effect of over 65% in size
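Cell-based qHTS in HEPG2 carrying a CAGA-GFP Smad reporter; compounds added before 500 pg/mL final TGF-beta, 18 h incubation at 37 degrees C, GFP fluorescence quantified per cell by imaging cytometry.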
IL1B secr inh: qHTS for Inhibitors of Inflammasome Signaling: IL-1-beta AlphaLISA Primary Screen. THP-1 LPS/ATP IL-1B secretion, AlphaLISA, 16 h; active compounds read low. activity change, % at 57.5 µM. actives 4.7% (n = 360,000). AID 743279, 2014; in the data active = activity change below about -50%; inconclusive = mostly about -30% to -49%; note: % is set by controls: 0 for no effect and ±100 for the full control effect
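Secreted IL-1B measured by AlphaLISA bead assay after 16 h compound exposure of THP-1 cells; compounds (final up to 57.5 uM) added 1 h before LPS (250 ng/mL) and ATP (1.25 mM) stimulation; lower signal means less secretion.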
HepG2 viability: qHTS for Inhibitors of TGF-b: Cytotox Counterscreen; HepG2 CAGA-GFP viability, ATP luminescence, 18 h; Potency, µM (doses to about 46.1 µM), inactives show top-dose activity change, negative = cytotoxicity, most hits filed as cytotoxic; actives 0.76% (n = 410,000); AID 588856, 2011; note: potency is the fitted concentration of half-maximal effect
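HepG2 CAGA-GFP cells (1000/well, DMEM with 1% FBS) received compound, then TGF-beta at 500 pg/mL final, and were incubated 18 hours at 37 degrees C. Viability was read by CellTiter-Glo luminescence. Media-only wells were set as complete cell-killing and DMSO as no toxicity.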
The depositor's hits bear a star; ? = inconclusive; . = not tested or not shown; [ ] = dose if it differs, or a comment. In the library only some 19% were active in any assay of this set; here they are far more common. Unless noted, calls come from the whole dose curve; as a rule, active = well fitted curve in the direction sought with a large enough effect; inconclusive = small, poorly fitted or top-dose-only effect, or another doubt; inactive = no such curve, though single readings can be large; an effect the other way counts as inactive or inconclusive.

SMILES	DT40 TDP1 CPT	TDP1 block	TDP1 cell noCPT	TGFb inhibitor	IL1B secr inh	HepG2 viability
CNC(=O)CN(Cc1ccccc1)S(=O)(=O)c1ccccc1	5%	-1%	0%	7%	-7	5%
Cc1cnc(-n2ncc(C(=O)N(C)CC3COCCO3)c2C2CC2)nc1-c1cccs1 (stereo not drawn)	-15%[9.04 µM]	.	-7%	.	.	.
COc1cc(C#Cc2c(C=O)n(C)c3ccccc23)cc(OC)c1	?	.	23µM*	7%	28	-9%
CCCSc1ncc(Cl)c(C(=O)Nc2sc3c(c2C(=O)OC)CCCC3)n1	5%	2%	17%	-9%	.	0%
CCC(=O)Nc1nnc(S(=O)(=O)N(CC)c2ccc(OC)cc2)s1	-19%	.	-29%	-12%	19	-18%
CCN(CC)S(=O)(=O)c1ccc2c(c1)N(CC(=O)Nc1ccc(Cl)cc1)C(=O)C1CCCN21 (stereo not drawn)	?	0%	?	-3%	.	-6%
Cc1ccc(CN2CCC(c3nc4ccc(Cl)cc4[nH]3)CC2)cc1	16µM*	2%	16µM*	?	.	-84%
CC(=O)CSc1nc(N)c(C#N)c(-c2cccs2)c1C#N	21µM*	9%	13µM*	-8%	9	1%
Cc1ccc(S(=O)(=O)c2cn(CC(=O)Nc3ccc(F)cc3)c3cc4c(cc3c2=O)OCO4)cc1	-2%	9%	-17%	-13%	.	1%
COc1ccc2c(c1)c1c(c(=O)n(Cc3ccccc3)c(=O)n1Cc1ccccc1)n2C	-17%	3%	-1%	-4%	.	8%
COc1cc(/C=N/NC(=O)COc2cccc(F)c2)ccc1OS(=O)(=O)c1ccc(C)cc1	18µM*	1%	26µM*	?	3	-9%
COc1ccc(NC(=O)c2cc3ccc(O)cc3o/c2=N\O)cc1	4.1µM*	.	?	-1%	?	-33%
O=C(NCC(c1cccnc1)N1CCN(c2ccccc2F)CC1)c1ccco1 (stereo not drawn)	?	8%	23µM*	-13%	40	-16%
Cc1cc(C(=O)NCCN2CCN(c3cccc(Cl)c3)CC2)n(-c2ccccc2)n1	5.8µM*	3%	4.1µM*	?	15	-9%
COc1ccc(CN2CCCC(n3cc(C(=O)N4CCCCC4)nn3)C2)c(OC)c1C (stereo not drawn)	11%[9.04 µM]	.	-18%	.	.	.
CCN(CC)CCCCn1c(-c2ccccc2)nc2c(N(CCOC)CCOC)nc(C)nc21	.	0%	.	.	.	.
CCc1cccc(N=c2c([N+](=O)[O-])nn(-c3ccc(Cl)cc3)n2O)c1	21µM*	8%	?	?	5	0%
COc1ccccc1Cn1c(C)c(C(=O)NCc2ccc(C#N)cc2)sc1=O	?	.	?	-1%	-17	-3%
O=C(/C=C/c1ccc(NC(=O)c2ccccc2-c2ccccc2C(=O)O)cc1)c1ccccc1	-19%	-7%	?	?	-62*	-70%
CCOc1ccc(Nc2nc3ccccc3n3nnnc23)cc1	?	9%	-30%	-18%	21	-19%
COc1cccc(C(C)(O)c2nc(-c3ccccc3)cs2)c1 (stereo not drawn)	16µM*	.	18µM*	-14%	5	-6%
